# The full list was thinned out, with hits kept by preference.
# Methyltransferases: Primary Screen for Target Class Profiling of Small Molecule Inhibitors of Methyltransferases; purified enzyme, MTase-Glo SAH luminescence; active compounds read low; calls only at 40 µM; 3.9% of 25,000 active; call rule not given here
#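 Each enzyme was reacted with SAM and its substrate, with compounds tested once at 40 uM; SAH formed was read by MTase-Glo luminescence.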
# Numbers without * were called inactive; i = inactive; + = active, no number; ! = not active in a repeat. On the % scale 0 is the no-effect control and ±100 the full control effect.
SMILES,Methyltransferases
COc1ccc(NC(=O)N2Cc3ccccc3-n3cccc3C2c2cc(F)cc(F)c2)cc1 (stereo not drawn),i
O=C(Nc1ccc2c(c1)OCCO2)N1Cc2ccccc2-n2cccc2C1c1ccc(Cl)cc1 (stereo not drawn),i
N#C/C(=C/c1ccc(O)c(O)c1)C(N)=S,+!
CC[C@@H](CO)NC(=O)[C@@H]1C=C2c3cccc4c3c(cn4C)C[C@H]2N(C)C1,+
O=S1(=O)N(CCN2CC=C(c3c[nH]c4cc(F)ccc34)CC2)c2cccc3c2N1CCC3,+
c1ccc2c(N3CCNCC3)cccc2c1,+
COc1ccc2c(c[n+](C)c3c4cc5c(cc4ccc23)OCO5)c1OC,+
COc1ccc(NC(=O)N2Cc3ccccc3-n3cccc3C2c2ccccc2C)cc1OC (stereo not drawn),i
CN(C)c1ccc(C2c3cccn3-c3ccccc3CN2C(=O)Nc2cccc(Cl)c2)cc1 (stereo not drawn),i
CC(C)CCNC(=O)N1Cc2ccccc2-n2cccc2C1c1ccc(F)cc1 (stereo not drawn),i
CSc1ccc(C2c3cccn3-c3ccccc3CN2C(=O)NCCC(C)C)cc1 (stereo not drawn),i
COc1ccc(C2c3cccn3-c3ccccc3CN2C(=O)Nc2ccc(C)cc2C)cc1 (stereo not drawn),i
CCOc1ccc(C2c3cccn3-c3ccccc3CN2C(=O)Nc2ccc(C)c(F)c2)cc1 (stereo not drawn),i
Cc1ccccc1NC(=O)N1Cc2ccccc2-n2cccc2C1c1ccc(F)cc1 (stereo not drawn),i
CCCN(CCC)[C@@H]1CCc2cccc(O)c2C1,i
CCOC(=O)Cc1ccc(NC(=O)N2Cc3ccccc3-n3cccc3C2c2ccc(CC)cc2)cc1 (stereo not drawn),i
Cc1ccc(NC(=O)N2Cc3ccccc3-n3cccc3C2c2ccc(Cl)cc2)cc1C (stereo not drawn),i
COc1cccc(CNC(=O)N2Cc3ccccc3-n3cccc3C2c2ccc(OC)c(OC)c2)c1 (stereo not drawn),i
COC(=O)CCNC(=O)N1Cc2ccccc2-n2cccc2C1c1ccccc1Cl (stereo not drawn),i
CC(C)[C@@H](CN1CC[C@@](C)(c2cccc(O)c2)[C@@H](C)C1)NC(=O)[C@H]1Cc2ccc(O)cc2CN1,i
NCCc1c[nH]c2ccccc12,+
COc1cccc(NC(=O)N2Cc3ccccc3-n3cccc3C2c2ccc(OC)c(OC)c2)c1 (stereo not drawn),i
CCOc1ccc(C2c3cccn3-c3ccccc3CN2C(=O)NCCCOC)cc1 (stereo not drawn),i
CCOC(=O)c1ccc(NC(=O)N2Cc3ccccc3-n3cccc3C2c2cc(F)cc(F)c2)cc1 (stereo not drawn),i
CCc1ccc(C2c3cccn3-c3ccccc3CN2C(=O)Nc2ccc(C)c(F)c2)cc1 (stereo not drawn),i
SMILES,Methyltransferases
Cc1ccccc1C1c2cccn2-c2ccccc2CN1C(=O)Nc1ccc(F)cc1 (stereo not drawn),i
COc1cccc(CNC(=O)N2Cc3ccccc3-n3cccc3C2c2ccc(SC)cc2)c1 (stereo not drawn),i
COc1ccc(NC(=O)N2Cc3ccccc3-n3cccc3C2c2ccc(F)cc2)cc1OC (stereo not drawn),i
COc1ccc(C)cc1NC(=O)N1Cc2ccccc2-n2cccc2C1C(C)C (stereo not drawn),i
O=C(Nc1ccc(F)cc1F)N1Cc2ccccc2-n2cccc2C1c1ccccc1 (stereo not drawn),i
O=C(Nc1cccc(Br)c1)N1Cc2ccccc2-n2cccc2C1c1cccs1 (stereo not drawn),i
CN(N=O)c1cc(O)ccc1O,+
CC(=O)C1=C(O)[C@@H]2[C@H]3c4c[nH]c5cccc(c45)C[C@H]3C(C)(C)N2C1=O,+
Cc1ccc(NC(=O)N2Cc3ccccc3-n3cccc3C2C)cc1F (stereo not drawn),i
Cc1ccccc1C1c2cccn2-c2ccccc2CN1C(=O)Nc1cccc(C)c1C (stereo not drawn),i
CCc1ccc(C2c3cccn3-c3ccccc3CN2C(=O)NCc2ccc(F)cc2)cc1 (stereo not drawn),i
Cc1ccc(C2c3cccn3-c3ccccc3CN2C(=O)Nc2ccc(F)cc2)cc1 (stereo not drawn),i
CCOCCCNC(=O)N1Cc2ccccc2-n2cccc2C1CC (stereo not drawn),i
Cc1cccc(C2c3cccn3-c3ccccc3CN2C(=O)Nc2ccc(C)cc2Cl)c1 (stereo not drawn),i
O=C(Nc1ccc2c(c1)OCCO2)N1Cc2ccccc2-n2cccc2C1c1ccc(F)cc1 (stereo not drawn),i
CCCN1CCO[C@H]2c3cc(O)ccc3OC[C@@H]21,i
CSc1ccc(C2c3cccn3-c3ccccc3CN2C(=O)Nc2cc(Cl)ccc2C)cc1 (stereo not drawn),i
COc1ccc(NC(=O)N2Cc3ccccc3-n3cccc3C2c2cccs2)cc1OC (stereo not drawn),i
CCOC(=O)c1cccc(NC(=O)N2Cc3ccccc3-n3cccc3C2c2cccc(Cl)c2)c1 (stereo not drawn),i
COc1ccc(C2c3cccn3-c3ccccc3CN2C(=O)Nc2ccc(C)cc2C)cc1OC (stereo not drawn),i
CCOc1ccccc1NC(=O)N1Cc2ccccc2-n2cccc2C1CC (stereo not drawn),i
Cc1cc(NC(=O)N2Cc3ccccc3-n3cccc3C2c2cccs2)ccc1Br (stereo not drawn),i
O=C(Nc1ccccc1F)N1Cc2ccccc2-n2cccc2C1c1cc(F)cc(F)c1 (stereo not drawn),i
CC1Oc2cc3c(-c4c(O)cc(O)c5c(O)c6c(cc45)OC(C)C(C)C6=O)c(O)cc(O)c3c(O)c2C(=O)C1C (stereo not drawn),+
CCC1c2cccn2-c2ccccc2CN1C(=O)Nc1cccc(C(F)(F)F)c1 (stereo not drawn),i
SMILES,Methyltransferases
CCc1ccc(NC(=O)N2Cc3ccccc3-n3cccc3C2c2cccc(C)c2)cc1 (stereo not drawn),i
O=C(Nc1cc(F)ccc1F)N1Cc2ccccc2-n2cccc2C1c1ccccc1 (stereo not drawn),i
CC[C@@H](CO)NC(=O)[C@@H]1C=C2c3cccc4[nH]cc(c34)C[C@H]2N(C)C1,+
CCc1ccc(C2c3cccn3-c3ccccc3CN2C(=O)Nc2cccc(Br)c2)cc1 (stereo not drawn),i
Cc1cc(C)cc(NC(=O)N2Cc3ccccc3-n3cccc3C2c2ccc(Cl)cc2)c1 (stereo not drawn),i
CNCCc1c[nH]c2ccc(O)cc12,i
C[C@H]1CCC[C@H](O)CCC/C=C/c2cc(O)cc(O)c2C(=O)O1,+
CCCN1CCc2cc(O)cc3c2[C@H]1Cc1ccc(O)c(O)c1-3,+
CC1c2cccn2-c2ccccc2CN1C(=O)Nc1ccc(F)c(Cl)c1 (stereo not drawn),i
COc1cccc(NC(=O)N2Cc3ccccc3-n3cccc3C2c2ccccc2)c1 (stereo not drawn),i
CC(C)c1ccc(C2c3cccn3-c3ccccc3CN2C(=O)Nc2ccc3c(c2)OCCO3)cc1 (stereo not drawn),i
CCOCCCNC(=O)N1Cc2ccccc2-n2cccc2C1c1ccc(OC)cc1 (stereo not drawn),i
CSc1ccc(C2c3cccn3-c3ccccc3CN2C(=O)Nc2ccc3c(c2)OCCO3)cc1 (stereo not drawn),i
COc1ccc(C2c3cccn3-c3ccccc3CN2C(=O)Nc2cc(OC)cc(OC)c2)cc1 (stereo not drawn),i
